This is one part of a sample in which hits are shown more often than they occur.
HEK293 cAMP cs = counter-screen for TSHR agonists: cAMP increase in parental HEK293; parental HEK293 CNG cAMP sensor, membrane potential fluorescence; Potency, µM (highest dose often 57.1 µM), for inactives: at the top dose activation, hits mostly activators; 73,000 tested, 2.5% active; AID 938; also: % of control where 0% means no effect; nearly all actives have a fitted effect of over 55% in size
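Parental HEK 293 cells stably expressing a cAMP-gated CNG channel were loaded with membrane potential dye containing 100 uM RO 20-1724 for 60 min. Compound added for 30 min; depolarization read as fluorescence intensity at 590 nm.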
TSHR agonist = agonists of human thyroid stimulating hormone receptor | HEK293-CNG-TSHR cells (CNG channel as cAMP sensor), membrane potential dye, cAMP | Potency, µM (doses to about 57.1 µM), for the others: at the top dose activation, most hits filed as activators | 73,000 tested, 0.48% active | AID 926; active = well fitted activation curve with a large enough effect in the main read-out, with a control signal flat, not every such curve was filed as active; inconclusive = small, poorly fitted or top-dose-only effect, or a change in a side signal; inactive = no such curve, though single readings can be large or run the other way; % of control where 0% means no effect;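 also: the control signal comes from parental cells without the receptor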
Target sequence (P16473 whole entry, looked up): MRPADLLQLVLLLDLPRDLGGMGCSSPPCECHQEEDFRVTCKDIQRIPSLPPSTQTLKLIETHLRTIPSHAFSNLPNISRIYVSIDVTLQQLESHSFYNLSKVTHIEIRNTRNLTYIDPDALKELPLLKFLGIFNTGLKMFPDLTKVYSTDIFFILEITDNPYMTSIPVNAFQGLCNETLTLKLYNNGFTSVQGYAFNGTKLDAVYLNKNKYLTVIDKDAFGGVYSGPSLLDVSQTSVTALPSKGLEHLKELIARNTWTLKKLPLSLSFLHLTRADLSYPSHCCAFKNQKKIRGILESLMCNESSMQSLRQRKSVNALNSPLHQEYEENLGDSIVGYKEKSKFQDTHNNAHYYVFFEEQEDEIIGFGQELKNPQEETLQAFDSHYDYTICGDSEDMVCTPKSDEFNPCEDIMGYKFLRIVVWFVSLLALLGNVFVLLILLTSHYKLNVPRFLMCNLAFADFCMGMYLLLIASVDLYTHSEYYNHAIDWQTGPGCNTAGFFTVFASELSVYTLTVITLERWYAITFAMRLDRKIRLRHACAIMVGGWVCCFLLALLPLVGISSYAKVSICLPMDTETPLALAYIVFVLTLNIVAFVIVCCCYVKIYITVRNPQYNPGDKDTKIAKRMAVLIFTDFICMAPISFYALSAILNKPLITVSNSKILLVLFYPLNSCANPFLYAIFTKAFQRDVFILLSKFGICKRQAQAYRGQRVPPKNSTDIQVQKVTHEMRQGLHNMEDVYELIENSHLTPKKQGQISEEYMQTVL
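HEK 293 cells stably expressing TSHR and a cAMP-gated CNG channel; parental CNG-only cells as counterscreen. Cells preloaded 60 min with membrane potential dye plus 100 uM RO 20-1724, then compound 30 min; fluorescence read at 590 nm.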
Peg3 imprint = genomic imprint erasure induction | mouse ES Peg3-LacZ reporter, beta-gal luminescence, 40 h | Potency, µM (highest dose often 60.7 µM), for inactives: at the top dose activity change, positive = activation, actives largely listed as activators | 110,000 tested, 0.02% active
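Imprint erasure is scored as LacZ activity from the silenced maternal Peg3 allele in feeder-free female ES cells cultured 40 h with LIF. Luminescence is normalized to in-plate negative controls and fitted to the Hill equation.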
An asterisk follows results filed as active; ? = inconclusive; nt = no result shown; [ ] = another dose, or the depositor's remark. Unless noted, calls follow the shape of the dose curve; as a rule, active = well fitted activation curve with a large enough effect; inconclusive = small, poorly fitted or top-dose-only effect; inactive = no such curve, though single readings can be large or run the other way. Potency is read from the fitted curve at half-maximal effect.

SMILES	HEK293 cAMP cs	TSHR agonist	Peg3 imprint
O=C(NCc1ccc(Cl)cc1Cl)c1ccccn1	25.1µM*	?	-9.8%
O=C(CSc1ncc(-c2ccccc2)n1-c1ccccc1)NCc1ccco1	31.6µM*	?	-3.9%
C(=C\c1ccccc1)/CSc1nnc(-c2cnccn2)n1Cc1ccco1	12.6µM*	?	-31.2%
COc1ccc(CNc2nc(-c3ccccc3CN(C)C)nc3ccccc23)c(OC)c1	?	?	-25.9%
Cc1ccc2nc(-c3ccccc3F)c(Nc3ccc(Cl)cc3)n2c1	nt	nt	-7.3%[10.9 µM]
Fc1ccc(Cn2nnnc2CN2CCN(C3CCCCC3)CC2)cc1	10µM*	?	-8.2%
CCOC(=O)C1CCN(S(=O)(=O)c2cc(-c3cc(C)no3)ccc2OC)CC1	nt	nt	-8.7%[10.9 µM]
CCOc1ccc(-c2nn3c(-c4ccc(F)cc4)nnc3s2)cc1	24.2%	nt	14.7%
CN(C)Cc1ccccc1-c1nc(N(C)C)c2ccccc2n1	10µM*	?	-20.3%
CCC(c1nnnn1C1CCCCC1)N1CCN(C2CCCC2)CC1 (centres undefined)	5.01µM*	?	1.4%
C=C1c2cccc(C(F)(F)F)c2O[C@H](C(=O)OCC)[C@@H]1CCCCCC	nt	nt	-11.3%
Cn1c(SCc2ccccc2Cl)nc2c([nH]c3ccccc32)c1=O	nt	nt	-3.3%[10.9 µM]
Brc1ccc(CSc2nnc(-c3cnccn3)n2Cc2ccco2)cc1	20µM*	?	4.4%
CSc1nnc2c3ccccc3n(CCc3ccccc3)c2n1	3.98µM*	?	-12.7%
CCc1ccc(-c2cn(-c3nc(C)cc(C)n3)c(=N)o2)cc1	25.1µM*	?	-22.8%
Cc1[nH]c2ccc(C(=O)NCCc3ccccc3Cl)cc2c1C	nt	nt	-3.4%[10.9 µM]
COC(=O)CSc1ncc(C#N)c(N)n1	-3.2%	-1.5%	nt
O=C(c1ccccc1C(=O)N1CCN(c2ccccc2F)CC1)N1CCN(c2ccccc2F)CC1	15.8µM*	?	-16.1%
COc1ccc(CCNC(c2ccc(F)cc2)c2nnc(-c3ccccc3Cl)o2)cc1OC (centres undefined)	nt	nt	-10.7%[10.9 µM]
CC(=O)OCC1OC(C#CCC2CCCCC2)C=CC1OC(C)=O (centres undefined)	8.4%[11.4 µM]	1.1%[11.4 µM]	nt
COc1cc(C2N(c3ccccc3)CCN2c2ccccc2)cc(OC)c1OC	28.8%	3.16µM*	-17.1%
CCC(CC)C(=O)NCc1nc2cccnc2n1Cc1ccc(F)cc1	nt	nt	-7.0%[10.9 µM]
Cc1cc(C)nc(-n2nc(C)cc2NC(=O)CN2CCCC(C)C2)n1 (centres undefined)	?	?	-3.7%
COC(=O)[C@@]1(Cc2ccc(OC)cc2)[C@H]2c3cc(C(=O)N(C)C)n(Cc4ccc(C)c(F)c4F)c3C[C@H]2CN1C(=O)c1ccccc1	2.51µM*	?	-27.7%
CCN1CCN(c2cc(C)c3cc(NC(=O)c4cc(Br)ccc4Cl)ccc3n2)CC1	nt	nt	-10.2%[10.9 µM]
SMILES	HEK293 cAMP cs	TSHR agonist	Peg3 imprint
Cc1ccc(OCc2nnc(SCC(=O)c3ccccc3)n2Cc2ccco2)cc1	?	?	-16.9%
CCCCn1c(NC(=O)c2ccccc2)nc2ccccc21	31.6µM*	?	-8.7%
COC(=O)c1c(NC(=O)Cc2cccs2)sc(C(=O)N2CCCCC2)c1C	?	?	-10.0%
CCOc1ccc(C2c3c(-c4ccccc4O)n[nH]c3C(=O)N2Cc2cccnc2)cc1OC (centres undefined)	nt	nt	-9.8%[10.9 µM]
COc1cc(C2N(c3cccc(Cl)c3)C(=O)C3CCCN32)cc(OC)c1OC (centres undefined)	18.0%	-4.5%	-18.5%
CCOC(=O)c1ccc(N2C(=O)c3[nH]nc(-c4ccccc4)c3C2c2cccs2)cc1 (centres undefined)	nt	nt	1.5%[10.9 µM]
C[C@@H](c1ccccc1)N1C(=O)[C@H]2[C@H]3[C@H](O)[C@H](O)C/C(=N/OCc4ccccc4)[C@@H]3CC[C@@H]2C1=O	-7.6%[11.4 µM]	-18.7%[11.4 µM]	nt
COc1ccc(NC(=O)Cn2ncc3c4ccccc4n(Cc4ccccc4)c3c2=O)cc1OC	nt	nt	13.9%[10.9 µM]
COC(=O)c1cc2c(s1)-c1ccccc1OC2	10.5%	nt	-16.8%
CCC(=O)N1CCc2cc(S(=O)(=O)N(CC)c3cccc(C)c3)ccc21	?	?	-27.8%
COc1cccc(C2C=C(c3ccc(Br)s3)Nc3ncnn32)c1OC (centres undefined)	14.1%	20µM*	1.1%
Cc1nnc(N2CCC(C(=O)NCCc3ccccc3Cl)CC2)c2nn(-c3ccccc3)c(C)c12	nt	nt	6.3%[10.9 µM]
COC(=O)c1cc2oc3ccccc3c2n1Cc1nc(-c2ccccc2Cl)oc1C	nt	nt	-8.1%[10.9 µM]
O=C(NCCc1c[nH]c2ccccc12)[C@H]1C[C@@H]1[C@H](NP(=O)(c1ccccc1)c1ccccc1)c1ccccc1	-11.1%	3.0%	-17.7%
COc1ccccc1-c1nc(NCc2ccccc2)c2ccccc2n1	?	?	-20.6%
CCC[C@@H]1C[C@@]1(CCC)[C@@H](NP(=O)(c1ccccc1)c1ccccc1)c1ccc(C(=O)OC)cc1	12.6µM*	?	-30.9%
COC(=O)[C@@]1(Cc2ccc(OC)cc2)[C@H]2c3cc(C(=O)N4CCCC4)n(CCF)c3C[C@H]2CN1C(=O)c1ccccc1	20µM*	?	-11.7%
Cc1ccc(-c2nnn(CC(=O)N(Cc3ccccc3)C(C(=O)NC(C)(C)C)c3ccncc3)n2)o1 (centres undefined)	28.1%	28.8%	nt
Cc1cccn2c(=O)c(C(=O)N3CCN(c4ccccc4)CC3)cnc12	nt	nt	-10.7%[10.9 µM]
O=C(c1ccco1)N1CCC2(CCCN(c3ncccn3)C2)CC1	7.4%	-0.8%	nt
O=C(Nc1c2c(nn1-c1ccc(Cl)cc1)CS(=O)(=O)C2)c1cccc(F)c1	nt	nt	-18.7%[10.9 µM]
Cn1cc(C(=O)NC2CCCCCC2)c(=O)c2cc(S(=O)(=O)N3CCCC3)ccc21	?	?	-3.4%
COC(=O)[C@@]1(Cc2ccccc2)[C@H]2c3cc(C(=O)N4CCCC4)n(Cc4cc(F)cc5c4OCOC5)c3C[C@H]2CN1C(=O)c1ccccc1	2.51µM*	?	-24.5%
Cc1ccnc(SCC(=O)Nc2sc3c(c2C#N)CCCC3)n1	20µM*	?	-8.4%
CCC(=O)Nc1cc(C)c(NC(=O)C23CC4CC(CC(C4)C2)C3)cn1	-3.7%	9.7%	-4.1%
SMILES	HEK293 cAMP cs	TSHR agonist	Peg3 imprint
O=C1c2ccccc2C(Cc2ccncc2)(Cc2ccncc2)c2ccccc21	3.16µM*	?	-3.0%
CCc1ccccc1NC(=O)CSc1ncccc1C(=O)O	nt	nt	-14.3%[10.9 µM]
CCOc1ccc(NC(=O)CCc2c(C)nc3nc(-c4cc(OC)cc(OC)c4)nn3c2C)cc1	nt	nt	5.7%[10.9 µM]
O=C(CSc1n[nH]c(=O)n1C1CC1)Nc1cc(Cl)ccc1Oc1ccccc1	12.6µM*	?	-12.4%
O=C(CSc1nc2c([nH]c3ccccc32)c(=O)n1-c1ccccc1)Nc1ccc(Cl)c(Cl)c1	nt	nt	-7.1%[10.9 µM]
COc1ccccc1C(=O)NC1=NC(c2ccc(Br)cc2)CC(=O)N1 (centres undefined)	nt	nt	-17.7%[10.9 µM]
Fc1ccc(CSc2nnc(-c3cnccn3)n2Cc2ccco2)cc1	10.4%	12.9%	-23.5%
O=C1c2ccccc2C(Nc2ccc3c(c2)OCCO3)N1c1ccccn1 (centres undefined)	26.2%	19.0%	-18.0%
Cc1cc(=O)[nH]c2nnc(SCc3ccccc3F)n12	nt	nt	5.5%[10.9 µM]
Cc1cc(N2CCC(C(=O)Nc3ccc(Cl)cc3)CC2)n2nc(C)c(-c3ccc(Cl)cc3)c2n1	nt	nt	-4.3%[10.9 µM]
CC(=O)c1ccc(Nc2nc3c(S(=O)(=O)c4ccccc4)nnn3c3ccc(Cl)cc23)cc1	nt	nt	14.5%[10.9 µM]

Compound activity as filed in PubChem BioAssay.
